# Data published in PubChem BioAssay (NCI).
# Values joined by “and” are separate entries in the source; they are usually repeats but may differ in a detail not shown here. Equal entries are not always repeated. The panel holds about 83,000 compounds, 20% with a hit somewhere; the sample as a whole holds those more often.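 The endpoint reported here, percent growth, reads 100 for growth as untreated, 0 for no net growth and -100 for all cells dead.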 Active and inactive are the calls of the source. How the source made its calls: active means growth percent below 10; inactive means the rest.
# Experiments:
# Assay in all cases: NCI-60 one-dose screen, 48 h (100 = growth as untreated, 0 = no growth, -100 = all killed)
# Conditions in all cases: 10 µM
# T-47D breast = tested on: T-47D breast
# BT-549 breast = tested on: BT-549 breast
# MDA-MB-435 melanoma = tested on: MDA-MB-435 melanoma
# SW-620 colon = tested on: SW-620 colon
# MCF7 breast = tested on: MCF7 breast
# HCT-116 colon = tested on: HCT-116 colon
# KM12 colon = tested on: KM12 colon
# MDA-MB-468 breast = tested on: MDA-MB-468 breast
# HCC-2998 colon = tested on: HCC-2998 colon
Compound,growth (T-47D breast),growth (BT-549 breast),growth (MDA-MB-435 melanoma),growth (SW-620 colon),growth (MCF7 breast),growth (HCT-116 colon),growth (KM12 colon),growth (MDA-MB-468 breast),growth (HCC-2998 colon)
CCOC(=O)c1c(CSc2ccccc2)n(C)c2cc(CN(C)C)c(O)c(CN(C)C)c12,50.2% (inactive),63.7% (inactive),54% (inactive),23.1% (inactive),3.06% (active),10.9% (inactive),40.4% (inactive),-4.94% (active),–
C/C(=C\CC/C=C(\C)CC/C=C(\C)CC[C@@H](O)C(C)(C)O)CC/C=C(\C)CC[C@@H](O)C(C)(C)O,6.38% (active),8.56% (active),39.5% (inactive),43% (inactive),13.8% (inactive),10% (inactive),25.5% (inactive),0.844% (active),–
O=C(Nc1ccc(OCC(=O)c2ccccc2)cc1)Nc1ccc(Cl)c(C(F)(F)F)c1,3.26% (active),33.7% (inactive),-25.4% (active),32% (inactive),35% (inactive),29.6% (inactive),1.99% (active),-5.5% (active),–
O=C(c1ccc(-n2c(=O)[nH]c3ccccc3c2=O)cc1)N1CCOCC1,99.7% (inactive),75.6% (inactive),102% (inactive),97.1% (inactive),101% (inactive),99.2% (inactive),114% (inactive),94.7% (inactive),–
O=C(Nc1cccc([N+](=O)[O-])c1)Nc1cccc([N+](=O)[O-])c1,40.6% (inactive),67.1% (inactive),90.3% (inactive),87.9% (inactive),72.5% (inactive),54.4% (inactive),70.6% (inactive),7.95% (active) and 24.6% (inactive),–
CCOc1ccc(/C=N/NC(=O)Cn2nc(Cc3ccccc3)c3onc(C)c3c2=O)cc1,44.9% (inactive),6.06% (active),55.3% (inactive),43.3% (inactive),28.3% (inactive),–,66.4% (inactive),-7.05% (active),60.6% (inactive)
CCCCSc1nc(Nc2ccc(/C(C)=N/NC(N)=S)cc2)c(C#N)c(-c2ccc(OC)cc2)n1,67.2% (inactive),42.9% (inactive),59.3% (inactive),97.2% (inactive),49.2% (inactive),38.2% (inactive),79.3% (inactive),87.7% (inactive),–
O/N=C(\CSc1nnc(-c2c[nH]c3ccccc23)n1-c1ccccc1)c1ccc(Cl)cc1,3.91% (active),-66.7% (active),-99.8% (active),-37% (active),3.27% (active),–,21.4% (inactive),–,17% (inactive)
CN(C)c1ccc(/C=C/c2nc3ccccc3c(=O)n2CC(=O)Nc2ccc(Cl)cc2)cc1,75.1% (inactive),26.6% (inactive),68.8% (inactive),61.9% (inactive),27.9% (inactive),56.8% (inactive),55.1% (inactive),31.3% (inactive),–
CC(=O)c1cc(C(=O)c2ccc3c(c2)NC(=O)CO3)n2ccc3ccccc3c12,75.3% (inactive),78.3% (inactive),80.5% (inactive),93.1% (inactive),64% (inactive),45% (inactive),51.5% (inactive),50% (inactive),–
COc1ccc2ncc(C#Cc3cncc(C(=O)Nc4ccc(CN5CCN(C)CC5)c(C(F)(F)F)c4)c3)n2n1,61.8% (inactive),-75.7% (active),-89.6% (active),-72.4% (active),-71.7% (active),-43.6% (active),-95% (active),-91.1% (active),–
CN(CCO)c1oc(-c2ccccc2)nc1[P+](c1ccccc1)(c1ccccc1)c1ccccc1,0.664% (active),-22.5% (active),2.53% (active),11.5% (inactive),0.978% (active),6.5% (active),-39.4% (active),-55.9% (active),–
O=C1Nc2ccc(Cl)cc2/C1=C/c1ccc(OCc2ccccn2)cc1,69% (inactive),78.8% (inactive),76.9% (inactive),47.5% (inactive),28.9% (inactive),28.5% (inactive),78.8% (inactive),50.4% (inactive),–
O=C(CNc1nc(-c2ccccc2)cs1)Nc1cccc([N+](=O)[O-])c1,-49.9% (active),-73.1% (active),-77.9% (active),-66.7% (active),-81.6% (active),–,-44% (active),-90.6% (active),-99.8% (active)
O=C(CSc1nnc(-c2c[nH]c3ccccc23)n1-c1ccccc1)Nc1ccc(C(=O)/C=C/c2ccccc2Cl)cc1,43.1% (inactive),84.4% (inactive),65.8% (inactive),87.6% (inactive),40.4% (inactive),22.1% (inactive),74.7% (inactive),72.1% (inactive),–
Cc1ccc(-c2cc(-c3cc4ccccc4nc3Cl)[nH]c(=S)n2)cc1,57.3% (inactive),7.67% (active),-1.81% (active),78.4% (inactive),47.5% (inactive),64.5% (inactive),61.6% (inactive),11.7% (inactive),–
COc1cc(NC(=O)c2cc(-c3ccc(F)cc3F)ccc2O)cc(OC)c1OC,-10.1% (active),4.31% (active),36.2% (inactive),55.3% (inactive),38.9% (inactive),42.5% (inactive),29.8% (inactive),15% (inactive),–
CC(C)(C)c1ccc(NCc2cn(-c3ccc(C(=O)O)cc3)nc2-c2ccc(C#N)cc2)cc1,21.4% (inactive),-2.13% (active),34% (inactive),32.2% (inactive),6.04% (active),-13.9% (active),-38.3% (active),19% (inactive),–
CCCCOc1ccc(Nc2nc3ccccc3nc2Nc2ccc(OCCCC)cc2)cc1,79% (inactive),104% (inactive),88.4% (inactive),96.3% (inactive),75.3% (inactive),–,86.8% (inactive),–,106% (inactive)
